Screening results from PubChem BioAssay.
Jurkat NFkB inh = inhibitors of induced NF-kB luciferase reporter, primary screen, TCR NF-kB activation inhibitor project, cell-based, luminescence, uHTS; actives 0.53% (n = 330,000); Jurkat, PMA/ionomycin-induced NF-kB luciferase reporter; inhibition, % at 4 µM; in the data active means inhibition above about 50%
Beta cell apopt = inhibitors of cytokine-induced beta cell apoptosis, primary screen, luminescence; INS-1E cytokine-induced death, ATP luminescence, 48 h; percent of positive-control rescue, neutral wells zero; protection from apoptosis, % (concentration not given with the values); actives 0.8% (n = 300,000); AID 435005, 2010;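 active means Every replicate reaches about 75%, or at least half do and their mean reaches it too, limit read from the data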;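 further: higher means more ATP so stronger rescue from cytokine killing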
697 NFkB inh = inhibitors of PMA/ionomycin-induced NF-kB reporter, 697 cells, primary screen, B-cell NF-kB inhibitor project, cell-based, luminescence, uHTS | 697 B-cell NF-kB luciferase reporter, 16 h | inhibition, % at 4 µM | actives 0.33% (n = 330,000) | AID 435022, 2010; in the data active means inhibition above about 35%
Gli-Sufu antag = Gli-Sufu pathway antagonists, primary screen, luciferase luminescence, Sufu-KO-LIGHT cells, uHTS; Sufu-KO-LIGHT fibroblasts, Gli luciferase reporter luminescence; inhibition, % at 5 µM; actives 0.74% (n = 340,000);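 active means inhibition above about 55%, limit read from the data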
697 NFkB conf = PMA/ionomycin-induced NF-kB reporter inhibitors, 697 retest, confirmation, B-cell NF-kB inhibitor project, cell-based, luminescence, single concentration; AID 449746, 2010; 697 B-cell NF-kB luciferase, 16 h; shares compounds with 697 NFkB inh; actives 35% (n = 2,000); inhibition, % at 4 µM; in the data active means inhibition mostly above about 28%, no sharp cut-off; inactive means mostly below about 22%
Numbers stand for hits; – = inactive; · = not tested or not shown. Most compounds without a hit are left out; they make up all but 1.8% or so of the library.

SMILES	Jurkat NFkB inh	Beta cell apopt	697 NFkB inh	Gli-Sufu antag	697 NFkB conf
CCn1cc(C(=O)O)c(=O)c2cc(F)c(N3CCN(C(=S)NC(=O)c4ccc(Br)cc4)CC3)cc21	–	–	38	–	–
CCCCNc1ncnc2c1cnn2-c1ccccc1	–	–	–	–	·
CCCc1c(NC(=O)Nc2ccc(F)cc2)cnn1-c1ccccc1	–	–	–	–	–
Cc1c(NC(=O)c2cc(-c3cccs3)nc3ccccc23)c(=O)n(-c2ccccc2)n1C	–	–	39	–	–
O=C(Nc1cccc(Cl)c1)Nc1ccccc1C(=O)O	–	–	–	–	–
COc1ccc(S(=O)(=O)NCc2ccccn2)cc1NC(=O)c1ccc(Cl)cc1	–	·	–	–	·
COc1ccc2oc(-c3ccccc3[N+](=O)[O-])cc(=O)c2c1	–	–	–	–	·
Cn1c(=O)n(C)c2cc(NS(=O)(=O)c3ccccc3)ccc21	–	–	36	–	32
CCn1cc(C(=O)O)c(=O)c2cnc(N3CCN(C(=S)NC(=O)c4ccc(Br)cc4)CC3)nc21	–	–	84	–	26
CN(Cc1ccc(C(C)(C)C)cc1)C(=O)Cc1ccc(S(=O)(=O)N2CCOCC2)s1	–	–	–	–	·
CCOC(=O)c1sc2nc(CC(C)C)c3c(c2c1N)CCC3	–	–	–	–	·
Cc1cc(OC(=O)c2ccccc2Cl)cc(=O)n1C	–	–	39	–	47
O=C(N/N=C/c1ccc(O)cc1)c1cc(-c2ccccc2)nc2ccccc12	–	–	–	–	·
CCC(CC)C(=O)Nc1ccc(Sc2ccc([N+](=O)[O-])cc2)cc1	–	–	37	–	30
CCOc1ccc(/C=C2\SC(=S)N(CCCC(=O)NCCCN3CCOCC3)C2=O)cc1	–	–	38	–	52
Cc1ccc(C(=O)N/C(=C\c2ccc(-c3cc(Cl)ccc3Cl)o2)C(=O)NCc2cccnc2)cc1	–	–	–	–	·
CCOc1cc2nc(-c3ccc(OC)c(OC)c3)nc(N3CCOCC3)c2cc1OC	–	–	45	–	38
CSc1ncc(Cl)c(C(=O)Nc2nnc(SC)s2)n1	–	–	–	–	·
O=C(Nc1ccc(Cl)c(Cl)c1)Nc1ccccc1C(=O)O	–	–	–	–	–
O=C(O)CCc1nn2c3ccccc3n(CC(=O)O)c2nc1=O	–	–	–	–	·
CCC(C)NC(=O)c1ccc(-n2c(=S)[nH]c3ccccc3c2=O)cc1 (stereo not drawn)	–	·	40.6	–	–
CN(C)c1ccc(C(=O)c2ccc(N(C)C)c3ccccc23)cc1	–	–	–	–	–
CCOC(=O)c1sc(NC(=S)NC(=O)c2ccccc2)nc1C	–	–	–	–	·
CCn1c(SCc2ccccc2Cl)nc2nc3c(cc2c1=O)CCCC3	·	·	·	–	·
COc1cc2c(C#N)c(N3CCCC3)nc(N)c2c(N)n1	–	–	–	–	·
SMILES	Jurkat NFkB inh	Beta cell apopt	697 NFkB inh	Gli-Sufu antag	697 NFkB conf
C=CCn1c(SCC(=O)Nc2ccc(-c3nc4ccc(C)cc4s3)cc2)nnc1-c1ccncc1	–	–	–	–	·
O=C(Oc1cccc2cccnc12)c1ccc(N2C(=O)C3C4CCC(C4)C3C2=O)cc1 (stereo not drawn)	–	–	–	–	·
CCc1ccc2[nH]c3nc(N/N=C/c4cccc(O)c4)nnc3c2c1	–	–	60	–	76
COc1ccc(/C=N\NC(=O)c2sccc2C)cc1Cn1nc(C)cc1C	–	–	39	–	44
Cc1nn(C)cc1C1C(C#N)=C(N)N(c2cccnc2)C2=C1C(=O)CCC2 (stereo not drawn)	–	–	–	–	·
O=C(O)CCc1nn2c3ccccc3n(Cc3ccccc3F)c2nc1=O	–	–	41	–	–
Cc1ccc2nc(-c3ccc(NC(=O)CN4CCN(c5ccccn5)CC4)cc3)sc2c1	–	–	–	–	–
CCOC(=O)N1CCN(c2ncnc3c2[nH]c2ccc(OC)cc23)CC1	–	–	37	–	38
CC(C)c1ccc(/C=C2\SC(=S)N(CCC(=O)N3CCCCC3CCO)C2=O)cc1 (stereo not drawn)	–	–	70	–	71
COc1ccc(NC(=O)c2ccc(COc3ccccc3Br)o2)cc1OC	–	–	43	–	–
COc1ccc(-c2cc3ccc(OC)cc3cn2)cc1	–	–	–	–	–
Cc1c(CCC(=O)N[C@@H](CCCNC(N)=O)C(=O)O)c(=O)oc2cc3oc4c(c3cc12)CCCC4	–	–	–	–	·
Cn1c(=O)[nH]c(=O)c2c1nc(N1CCOCC1)n2CCc1ccccc1	–	–	47	–	–
O=C(CCCn1c(=S)[nH]c2ccccc2c1=O)NC1CCCC1	–	–	–	–	·
COc1ccc(-c2nc(-c3ccc(C(=O)O)cc3)no2)cc1	–	–	–	–	–
Cn1c(=O)cc(OCCCC(=O)NC2CCCC2)c2ccccc21	–	–	68.5	–	46.2
Cc1ccc(-c2csc3ncnc(Nc4ccc(C(=O)O)cc4)c23)cc1	–	–	36.2	–	–
CC(=O)Nc1ccc(NC(=O)CSc2nnc(-c3cccs3)n2N)cc1	–	–	40	–	–
O=C(c1cccc(S(=O)(=O)N2CCc3ccccc32)c1)N1CCN(c2ccccn2)CC1	–	–	–	–	–
CC(=O)c1c(C)nc2ccc(C)cc2c1-c1ccccc1	–	–	–	–	·
Cn1c(=O)c(C(=O)Nc2ccccc2S(N)(=O)=O)c(O)c2ccccc21	–	–	–	–	·
Cc1ccc(-n2c(C)c([N+](=O)[O-])c3ccc(O)cc32)cc1	–	–	–	·	·
O=C(O)c1cccc(-n2cccc2/C=C2/NC(=O)N(Cc3ccccc3F)C2=O)c1	–	–	–	–	·
CC(=O)c1c(-c2ccccc2)c2cc(Cl)ccc2[nH]c1=O	–	–	36	–	–
CCCn1c(N)c(C(=O)CSc2nc3ccccc3s2)c(=O)[nH]c1=O	–	–	–	–	–
SMILES	Jurkat NFkB inh	Beta cell apopt	697 NFkB inh	Gli-Sufu antag	697 NFkB conf
CCOCCCNC(=S)N1CCC(C(=O)c2ccc3c(c2)OCCO3)CC1	–	–	101	–	–
COc1cc(-c2nc3ccc(N4CCN(C)CC4)cc3[nH]2)cc(OC)c1OC	–	–	38	–	31
CCCCNc1ncnc2c1cnn2-c1ccc(Cl)cc1	–	–	–	–	–
Cc1ccc(C(=O)N/C(=C\c2ccccc2)C(=O)OCc2ccccc2)cc1	–	–	–	–	·
O=C1N/C(=C\c2nc3ccccc3s2)c2ccccc21	–	·	–	·	–
CC(CNc1ccc(Cl)cc1)(CNc1ccc(Cl)cc1)[N+](=O)[O-]	·	·	·	–	·
NS(=O)(=O)c1ccc(CCNC(=O)CSc2nc3ccsc3c(=O)n2CC2CCC(C(=O)O)CC2)cc1 (stereo not drawn)	–	–	35.6	–	–
